# ATG4B inh: blocks human ATG4B protease cleavage of LC3 substrate; 340,000 compounds, 0.51% hits; inhibition, % at 8.33 µM; ATG4B cleavage of LC3-PLA2, NBD-HPC fluorescence, 1 h; in the data active = inhibition above about 40%
# Target sequence (Q9Y4P1 whole entry, looked up): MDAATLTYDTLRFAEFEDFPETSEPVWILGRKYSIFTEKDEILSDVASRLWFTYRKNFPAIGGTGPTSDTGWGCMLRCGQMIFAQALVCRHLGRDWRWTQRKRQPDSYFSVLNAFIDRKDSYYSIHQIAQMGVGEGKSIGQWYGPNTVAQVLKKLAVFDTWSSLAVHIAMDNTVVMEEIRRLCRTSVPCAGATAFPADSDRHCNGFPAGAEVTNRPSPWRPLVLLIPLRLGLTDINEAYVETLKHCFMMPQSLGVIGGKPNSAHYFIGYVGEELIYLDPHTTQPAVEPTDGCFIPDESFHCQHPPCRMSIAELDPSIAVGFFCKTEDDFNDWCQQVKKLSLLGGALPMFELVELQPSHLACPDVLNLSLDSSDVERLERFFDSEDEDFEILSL
# AI-2 QS mod: Vibrio harveyi AI-2 quorum sensing modulation | Vibrio harveyi JMH597 AI-2 luminescence/OD600 ratio, 9 h; stronger effect = lower value; strain lacks LuxN and CqsS sensors; 0 = neutral-control median | activity change, % at 7.5 µM | 300,000 compounds, 0.4% hits | AID 2094; in the data active = activity change below about -75%, passing the limit was not always enough;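 note: luminescence divided by OD600 gain over 9 h not by final OD600 alone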
# V-ATPase pH: regulators of yeast V-ATPase proton transport; response, % at 10 µM; 350,000 compounds, 0.37% hits; S. cerevisiae, pHLuorin cytosolic pH fluorescence; AID 504577; in the data active = response mostly above about 7.3%, no sharp cut-off; inactive = mostly below about 5.4%; note: actives read high
# Efflux pump inh: antifungal efflux pump inhibition, Nile Red retention | S. cerevisiae Candida pump triplex | inhibition, % at 10 µM | 330,000 compounds, 0.44% hits | AID 485275;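 active = plate passing quality check with inhibition over a set limit, or well fluorescence over plate mean plus 4 SD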;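 note: Nile Red retained in pooled yeast measured as flow cytometry median fluorescence; 0% = buffer negative control and 100% = Enniatin B positive control; higher means more Nile Red kept so more efflux inhibition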
# Mot1-301 SUMO: inhibitors of SUMOylation pathway: yeast Mot1-301 growth rescue; AID 2716; growth rescue, % at 18.8 µM; 320,000 compounds, 1% hits; S. cerevisiae Mot1-301 growth rescue, ATP luminescence, 38.5C; percent above DMSO median, 100 means doubled;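 active = every valid replicate shows activation above 250% relative to neutral control wells; inactive = the rest, any valid replicate at or below 250%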;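 note: OY570 slx delta 5 strain wells were the positive control but not used for scaling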
# Cmpd fluor yeast: counter-screen for efflux pump inhibitors: compound fluorescence; 1,700 compounds, 4% hits; S. cerevisiae AD/pABC3, flow cytometry; fluorescence ratio to DMSO, % at 10 µM; shares compounds with Efflux pump inh;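 active = fluorescence ratio to DMSO above its plate's cutoff, the plate mean ratio plus 5 SD, cut at about 210% in these data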;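 note: unstained yeast with no Nile Red so the signal is compound autofluorescence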
# CaMdr1 efflux inh: blocks the Candida albicans Mdr1 efflux pump in yeast. 1,700 compounds, 1% hits. S. cerevisiae AD/CaMDR1, Nile Red efflux, flow cytometry. inhibition, % at 10 µM. shares compounds with Efflux pump inh. AID 588518; in the data active = inhibition above about 26%;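 note: 0% = DMSO vehicle and 100% = reference inhibitor; higher means more Nile Red retained so more efflux inhibition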
# Cdr2 pump inh: blocks the Candida albicans Cdr2 efflux pump in yeast; shares compounds with Efflux pump inh; S. cerevisiae AD/CaCDR2, Nile Red retention, flow cytometry; Nile Red retention ratio vs DMSO, % at 10 µM; 1,700 compounds, 4% hits; AID 588520; in the data active = Nile Red retention ratio vs DMSO above about 190%;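 note: higher ratio means more blocking of Cdr2 efflux of the dye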
# Cdr1 pump inh: inhibitors of Candida albicans Cdr1 efflux pump; AID 588522; shares compounds with Efflux pump inh; S. cerevisiae AD/CaCDR1, Nile Red efflux, flow cytometry; inhibition, % at 10 µM; 1,700 compounds, 1% hits;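 active = inhibition above the screen-wide mean plus twice its standard deviation, cut at about 32% in these data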
# Starred values were filed as active, the others as inactive; . = no result given. Hits are enriched below; roughly 2.5% of the tested compounds scored in any of these assays.
SMILES,ATG4B inh,AI-2 QS mod,V-ATPase pH,Efflux pump inh,Mot1-301 SUMO,Cmpd fluor yeast,CaMdr1 efflux inh,Cdr2 pump inh,Cdr1 pump inh
CC(C)=C1C(=O)NN(c2ccc(F)c(Cl)c2)C1=O,17,35,0,1,120,.,.,.,.
COc1cc2c(cc1OC)C(=O)N1[C@H]3c4cc(C)ccc4OC[C@@H]3[C@H](c3ccccc3)[C@]1(C)C(=O)N2,-4,.,-3,0,175,117,1,121,1
COC(=O)c1nn(-c2ccccc2)nc1-c1nn(-c2ccccc2)nc1C(=O)OC,-1,43,-6,0.4*,12,101,0,98,0
Cc1cnc(C(=O)NC2CC(C)(C)Cc3c2cnn3-c2ccccc2)cn1 (configuration not stated),-7,11,1,1,11,98,0,107,0
CC(Oc1ccc(Cl)cc1Cl)C(=O)NCCN1CCOCC1 (configuration not stated),-1,19,-1,0,77,.,.,.,.
O=C(c1ccc(Br)cc1)N1CCN(c2ncccn2)CC1,-5,17,1,0,-13,.,.,.,.
Cc1nc(C(=O)Nc2cc(Cl)ccc2Cl)nn1-c1cc(OC(C)C)c(Cl)cc1Cl,-3,14,2,0,.,.,.,.,.
COc1ccccc1NC(=O)C1CCN(S(=O)(=O)c2cccs2)CC1,-3,.,-6,172*,2,111,1,108,0
Cc1ccc(NC(=O)COc2ccc(N(C)S(=O)(=O)c3ccc(F)cc3)cc2)cc1,-4,.,5,0.8*,-8,87,0,104,0
CCOc1ccccc1-c1nc(C(N)=O)c2[nH]c(=O)n(-c3ccc(F)cc3)c2n1,-2,2,5,1,-12,101,0,120,0
CN(C(=O)c1ccc(NC(=O)c2ccco2)cc1)c1ccccc1,-4,28,2,0,-31,103,0,93,0
N=C(N)SCC1=CCS(=O)(=O)C1,-4,15,0,0.8*,-5,101,0,96,0
CN1C(=O)/C(=C/c2cc(N=Nc3ccccc3)ccc2O)SC1=S,13,11,-1,0,-22,.,.,.,.
CCCCN1C(N)=NC[C@@H]1Cc1ccc(O)cc1,-2,37,-1,0,1,98,0,105,0
O=C(O)c1cc(C2CC2)nn1-c1ccccc1,-12,-4,-2,0,0,.,.,.,.
CCOC(=O)N1CCN(c2c(F)cc3[nH]c(=S)[nH]c3c2Br)CC1,-1,-23,-3,0,293,.,.,.,.
O=C(CSc1nnc(Cc2cccs2)n1Cc1ccco1)Nc1ccc(Br)cc1,-2,8,-2,0,6,76,0,99,0
COC(=O)c1cc(OC)nc2c1c(=O)n(C)c(=O)n2C,7,22,-2,9.6*,-10,98,0,96,0
Oc1ccc(CCNc2ncnc3ccc(Cl)cc23)cc1,-9,20,1,1.0*,9,100,0,114,0
CCCCCC1C/C(=N\O)C=C(C)C1C(=O)OC (configuration not stated),-7,19,0,1.5*,309*,99,0,103,0
